Among the data in PubChem BioAssay (NCATS) are Potency values, retold here.

Assay [1] concerns the target Cytochrome P450 2D6 (Homo sapiens) (UniProt P10635). The assay can be described thus: Cytochrome P450 family 2 subfamily D member 6 (CYP2D6) small molecule antagonists: luciferase biochemical (cell-free) qHTS assay (AID 1645840). The essentials: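 P450-Glo luminescent screen: recombinant CYP2D6 enzyme–proluciferin substrate mix preincubated with compound 10 min at room temperature, then NADPH regeneration added for 1 h at room temperature. Detection reagent added for 20 min; luciferin light read as relative luminescence units.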

In assay [2] the target is Cytochrome P450 2C9 (Homo sapiens) (UniProt P11712). The assay can be described thus: Cytochrome P450 family 2 subfamily C member 9 (CYP2C9) small molecule antagonists: luciferase biochemical (cell-free) qHTS assay (AID 1645842). Put shortly:
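Luminescence, after 20 min with luciferin detection reagent, reflected CYP2C9 turnover during a 1 h NADPH-driven reaction at 37C. Enzyme-substrate mix contained 0.4% bovine serum albumin and was preincubated with compound 10 min at room temperature.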

Records with an inconclusive call do not appear. Unmarked numbers belong to inactive results. Activity calls are given as the source filed them. Calls follow the shape of the dose curve; as a rule, active = well fitted curve in the direction sought with a large enough effect in the repeat runs; inconclusive = weak or mixed curves; inactive = no such curve, though single readings can be large; an effect the other way counts as inactive or inconclusive.
Also: nearly all actives have a fitted effect of over 55% in size.
Potency is read from the fitted curve at half-maximal effect.

Sequence of Cytochrome P450 2C9 (Homo sapiens) (P11712 whole entry, looked up): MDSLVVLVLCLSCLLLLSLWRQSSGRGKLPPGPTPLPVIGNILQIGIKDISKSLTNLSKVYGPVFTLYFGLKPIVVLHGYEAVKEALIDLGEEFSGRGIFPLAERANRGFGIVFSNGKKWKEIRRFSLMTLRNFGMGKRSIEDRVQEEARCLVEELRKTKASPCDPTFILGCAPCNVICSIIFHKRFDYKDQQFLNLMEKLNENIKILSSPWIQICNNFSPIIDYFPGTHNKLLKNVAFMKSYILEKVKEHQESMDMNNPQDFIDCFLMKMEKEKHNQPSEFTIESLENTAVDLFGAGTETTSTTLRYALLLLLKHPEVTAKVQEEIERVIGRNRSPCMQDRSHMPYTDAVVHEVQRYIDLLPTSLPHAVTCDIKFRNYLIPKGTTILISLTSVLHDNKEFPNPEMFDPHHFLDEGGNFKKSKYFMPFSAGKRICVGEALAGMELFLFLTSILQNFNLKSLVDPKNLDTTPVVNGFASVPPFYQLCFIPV
Sequence of Cytochrome P450 2D6 (Homo sapiens) (P10635 whole entry, looked up): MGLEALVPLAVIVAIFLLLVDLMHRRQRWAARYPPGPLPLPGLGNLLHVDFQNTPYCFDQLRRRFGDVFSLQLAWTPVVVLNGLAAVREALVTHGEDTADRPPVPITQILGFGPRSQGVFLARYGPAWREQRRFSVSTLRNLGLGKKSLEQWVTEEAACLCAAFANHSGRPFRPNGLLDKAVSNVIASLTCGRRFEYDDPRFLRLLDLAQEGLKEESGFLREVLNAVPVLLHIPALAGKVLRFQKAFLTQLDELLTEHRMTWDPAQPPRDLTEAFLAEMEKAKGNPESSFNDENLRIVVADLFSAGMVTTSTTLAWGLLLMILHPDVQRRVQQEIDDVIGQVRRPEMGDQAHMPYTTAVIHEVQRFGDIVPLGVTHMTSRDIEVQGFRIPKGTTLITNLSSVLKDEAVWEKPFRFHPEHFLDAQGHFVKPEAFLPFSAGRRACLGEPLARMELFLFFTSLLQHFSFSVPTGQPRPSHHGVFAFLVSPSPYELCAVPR

Consider `O=C(CCCCCn1c(=O)c2sccc2n(CC(=O)Nc2cccc(Cl)c2)c1=O)NCc1ccc2c(c1)OCO2`, for which the Potency in assay [1] is 0.0268 µM (active); in assay [2] it was 0.239 µM (active).
Taken in the same sequence, the figures for `Cc1ccc(Cn2c(SCC(=O)NCc3ccccc3)nc3ccsc3c2=O)cc1` were 6.01 µM (active) and 6.74 µM (active).
Taken in the same sequence, the figures for `Cc1ccc(CSc2nc3ccncc3n2Cc2nc(-c3ccccc3C)oc2C)cc1` were 2.39 µM (active) and 7.56 µM (active).
The like results for `CCOc1ccc(CNC(=O)Cn2c(=O)c3cccn3c3ccc(F)cc32)cc1` were, in that order, “inactive” and “inactive”.
As for `CC1=C(C(=O)Nc2cccc(C(N)=O)c2)C(c2ccccc2Cl)N=C(Nc2nc3ccccc3o2)N1` (centres undefined), the figures for the Potency in assay [1] and in assay [2] were 8.49 µM (active) and 0.19 µM (active), respectively.
For `COc1ccc(C(=O)Oc2ccc(C(c3c(C)[nH][nH]c3=O)c3c(C)[nH][nH]c3=O)cc2OC)cc1`, the Potency result in assay [1] is “inactive”. In assay [2], the Potency was 3.38 µM (active).
Taken in the same sequence, the figures for `CC1(C#N)CCN(c2c(C(=O)N3CCC(S(C)(=O)=O)CC3)cnc3cc(F)c(F)cc23)CC1` were “inactive” and “inactive”.
In the case of `NCC1OC(OC2C(N)CC(N)C(OC3OC(CO)C(O)C(N)C3O)C2O)C(N)CC1O` (centres undefined), the Potency result in assay [1] and in assay [2] was “inactive” in each case.
In the case of `Cc1ccc(-n2c(SCc3cccc(F)c3)nc3[nH]ncc3c2=O)cc1C`, the results for the Potency in assay [1] and in assay [2] were 8.49 µM (active) and 1.51 µM (active), respectively.
Taken in the same sequence, the figures for `CCOC(=O)N1CCc2c(sc3c2c(=O)n(Cc2ccccc2)c(=O)n3CC(=O)Nc2ccc(F)cc2)C1` were 1.51 µM (active) and 2.39 µM (active).
The like results for `CN(C)S(=O)(=O)n1cc(/C=C(\NC(=O)c2ccccc2)C(=O)NCCCn2ccnc2)c2ccccc21` were, in that order, 0.0535 µM (active) and 0.213 µM (active).
Taken in the same sequence, the figures for `COc1ccc(CN(C2CCCCC2)[S+](=O)([O-])c2ccc(C)cc2)cc1OC` were “inactive” and 3.79 µM (active).
Regarding `Cc1oc(-c2ccccc2F)nc1Cn1c(SCc2ccccc2F)nc2ccncc21`, the Potency in assay [1] is 12 µM (active); in assay [2], 9.52 µM (active).
For `NC(=O)C(c1ccccc1)(c1ccccc1)[C@H]1CCN(CCc2ccc3c(c2)CCO3)C1`, the Potency was 0.0425 µM (active) in assay [1] and 8.49 µM (active) in assay [2].
As for `CCCNC(=O)C1CCC(Cn2c(=O)c3sccc3n(CC(=O)NCc3ccccc3)c2=O)CC1` (centres undefined), in assay [1], the Potency result was “inactive”. The Potency in assay [2] was 6.01 µM (active).
On to `CCc1ccc(OCCn2c(C3CC(=O)N(Cc4ccc(F)cc4)C3)nc3ccccc32)cc1` (centres undefined), for which the Potency in assay [1] is 3.01 µM (active). The Potency result in assay [2] is “inactive”.
In the case of `CCOc1ccccc1CNC(=O)C1CCN(S(=O)(=O)c2c(C)noc2/C=C/c2ccccc2F)CC1`, in assay [1], the Potency entry was “inactive”. Besides, the Potency in assay [2] was 0.151 µM (active).
Taken in the same sequence, the figures for `CCOc1ccccc1NC(=O)Nc1nnc(N2CCCC(C)C2)s1` (centres undefined) were “inactive” and 10.7 µM (active).
Taken in the same sequence, the figures for `OC[C@@H](O)C(O)[C@@H](O)CO` (some centres undefined) were “inactive” and “inactive”.
With `Cc1nc2c3ccccc3nc(NNC(=O)CCC(=O)N3CCN(c4ccc(F)cc4)CC3)n2n1`, the Potency entry in assay [1] was “inactive”. Moreover, the Potency in assay [2] is 3.79 µM (active).
Turning to `CC1=C(C(=O)Nc2cccc(-c3cn[nH]c3)c2)C(c2ccccc2Cl)N=C(Nc2nc3ccccc3o2)N1` (centres undefined), the figures for the Potency in assay [1] and in assay [2] were 21.3 µM (active) and 1.07 µM (active), respectively.
Taken in the same sequence, the figures for `COc1ccc(CC(=O)NCC(c2cccs2)S(=O)(=O)c2ccc(Cl)cc2)cc1` (centres undefined) were 6.01 µM (active) and 2.39 µM (active).
Regarding `CCc1ccc(C2=CC(c3cccc(OC)c3OC)n3c(nc4ccccc43)N2)cc1` (centres undefined), the results for the Potency in assay [1] and in assay [2] were 16.9 µM (active) and 3.79 µM (active), respectively.
For the molecule `CC(=O)c1ccc(N2CCN(c3ncnc4c3cnn4C)CC2)cc1`, the Potency entry in assay [1] and in assay [2] was “inactive” each time.
Regarding `CC(C)OCc1cc(CN2CCN(c3cccc(C(F)(F)F)c3)CC2)c(O)c2ncccc12`, the Potency entry in assay [1] is “inactive”. For the same molecule, in assay [2], the Potency is 12 µM (active).
As for `COc1ccccc1CNC(=O)CCC1N=C2c3ccccc3N=C(SCC(=O)NCCc3ccc(OC)c(OC)c3)N2C1=O` (centres undefined), in assay [1], the Potency entry is “inactive”. Also, the Potency in assay [2] is 0.301 µM (active).
Turning to `Cc1oc(-c2cccc(Cl)c2)nc1Cn1c(SCc2ccccc2F)nc2ccncc21`, the results for the Potency in assay [1] and in assay [2] were 4.77 µM (active) and 7.56 µM (active), respectively.
For the molecule `CCC(Sc1nc2ccccc2c2nc(CCn3cncc3C)nn12)C(=O)Nc1cccc(OC)c1` (centres undefined), the Potency in assay [1] was 12 µM (active); in assay [2], 1.9 µM (active).
The like results for `COc1ccc(CNC(=O)Nc2ccc3c(c2)N(C)C(=O)c2ccccc2S3)cc1OC` were, in that order, 9.52 µM (active) and “inactive”.
For the molecule `COc1ccc(CCNc2nc(SCc3ccccc3F)nc3ccccc23)cc1OC`, the Potency in assay [1] was 0.151 µM (active); in assay [2], 0.849 µM (active).
As to `COc1cc(C(=O)NC(c2ccc(Cl)cc2)c2cc(Cl)c3cccnc3c2O)cc(OC)c1OC` (centres undefined), the Potency entry in assay [1] is “inactive”. The Potency in assay [2] is 10.7 µM (active).
The like results for `Cc1cccc(NC(=O)Cn2cc(C(=O)c3ccco3)c3ccccc32)c1C` were, in that order, 6.01 µM (active) and 3.01 µM (active).
The like results for `COc1ccccc1Nc1nc(-c2ccccc2F)nc2ccccc12` were, in that order, “inactive” and 12 µM (active).
As for `Cc1cc(O)c(Cl)c(C)c1Cl`, the Potency result in assay [1] and in assay [2] was “inactive” in each case.
As for `Cc1ccccc1-n1c(SCc2ccc(Cl)cc2)nc2[nH]ncc2c1=O`, the Potency in assay [1] was 21.3 µM (active); in assay [2] it was 2.39 µM (active).
The like results for `CC(C)c1ccc(Nc2c(-c3ccccn3)nc3ccccn23)cc1` were, in that order, 26.8 µM (active) and 1.2 µM (active).
Take `O=C(NCc1ccco1)c1ccc2c(c1)N(Cc1cccc(Cl)c1)C(=O)c1ccccc1S2=O` (centres undefined): the Potency in assay [1] is 1.2 µM (active); in assay [2] it was 1.34 µM (active).
